Molecules are shown by their SMILES. The source made the active and inactive calls.

Test [1] can be described thus: small molecules captured by biotinylated probe aFSTL3 – biochemical, small-molecule microarray, fluorescence 635/667, stem cell growth factor project, primary screen (AID 1064).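 Note: measures binding of the biotinylated anti-FSTL3 antibody to printed compounds.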 The following applies: higher = more signal.
Test [2] is described as follows: binders from COS7 lysate, DM2A8 probe, primary screen, torsin A project, cell lysate, small-molecule microarray, fluorescence 635/667 (AID 1065). The note with it: higher = more signal, COS7 lysate expressing mutant human TOR1A.
Test [3] can be described thus: small molecules captured by biotinylated probe aFGF2 – biochemical, small-molecule microarray, fluorescence 635/667, stem cell growth factor project, primary screen (AID 1067).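 Note: measures binding of biotinylated aFGF2 protein to printed compounds on slides; z-score merges feature fluorescence and signal-to-noise across triplicate slides.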 The following applies: higher = more signal.
A short description of test [4]: small molecules captured by biotinylated probe aFGF10 – biochemical, small-molecule microarray, fluorescence 635/667, stem cell growth factor project, primary screen (AID 1071).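 Note: score merges 667 nm spot intensity and signal to noise from triplicate slides.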 The note with it: higher = more signal.
For test [5], the target named is Neurogenic locus notch homolog protein 2 (Homo sapiens) (UniProt Q04721). Nature of the test: small molecules binding Notch2 protein – biochemical, small-molecule microarray, 635 nm fluorescence, stem cell growth factors, primary screen (AID 1073). The note with it: higher = more signal.
Test [6] concerns the target Pro-neuregulin-1, membrane-bound isoform (Homo sapiens) (UniProt Q02297). Nature of the test: small molecules binding neuregulin-1 protein – biochemical, small-molecule microarray, fluorescence 635/667, psychiatric disease protein project, primary screen (AID 1075).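 Note: score combines 667 nm spot fluorescence with signal to noise.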 The note with it: NRG1 binding, 635 nm fluorescence, higher = more signal.
Test [7] deals with Neuregulin-1 EGF-like domain. Nature of the test: small molecules binding NRG1 EGF domain – biochemical, small-molecule microarray, 635 nm fluorescence, primary screen (AID 1081).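 Note: binding of the protein to compounds printed on small-molecule microarray slides.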 The note with it: higher = more signal.
Test [8] can be described thus: FRG1 expression reporter modulators in myotubes – cell-based, C2C12 myotubes, firefly/Renilla luciferase, luminescence, FRG1 inhibition for FSHD, primary screen (AID 1084). The following applies: FRG1 promoter luciferase, higher = more signal, called active from +8 up or from −8 down.
A short description of test [9]: small molecules captured by biotinylated probe aFST – biochemical, small-molecule microarray, fluorescence 635/667, stem cell growth factor project, primary screen (AID 1086).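 Note: score merges 667 nm fluorescence with signal-to-noise of each printed compound spot.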 The note with it: higher = more signal.
Test [10] can be described thus: binders of probe aHhip on microarray, primary screen, stem cell growth factor project, biochemical, small-molecule microarray, fluorescence 635/667 (AID 1087).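 Note: score merges spot fluorescence at 667nm with spot signal to noise ratio.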 The following applies: higher = more signal.
The test system of test [11] is PRMT1 (protein arginine N-methyltransferase 1). The test is described as follows: small molecules binding arginine methyltransferase PRMT1 – biochemical, small-molecule microarray, 635 nm fluorescence, primary screen (AID 1088).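 Note: binding of Prmt1 protein to compounds spotted on small-molecule microarray slides.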 The note with it: higher = more signal.
Test [12] can be described thus: growth effects on S. cerevisiae YJM789 – YJM789 clinical isolate, OD600, 24 h, basal, primary screen (AID 1089).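 Note: growth of clinical yeast isolate S. cerevisiae YJM 789 seeded 1000 cells per well; test concentration not given here.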 The following applies: higher = more signal, called active from +8 up or from −8 down.
The nature of test [13]: S. pombe growth modifiers, basal conditions – strain 972, OD600, 24 h, no modulator, primary screen (AID 1090).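 Note: basal condition with compound alone and no growth modifier present; test concentration not given here.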 The note with it: S. pombe 972 growth, higher = more signal, called active from +8 up or from −8 down.
Test [14] in a line: budding yeast growth modifiers under rapamycin – strain BY4716, OD600, 96 h, primary screen (AID 1091). Note: test concentration not given here. The note with it: S. cerevisiae BY4716 + rapamycin, higher = more signal, called active from +8 up or from −8 down.
In test [15] the target is Torsin-1A-interacting protein 2 (Homo sapiens) (UniProt Q8NFQ8). Nature of the test: small molecules binding lysate-expressed LULL1 – cell lysate, human LULL1 lysate, 635/667 nm fluorescence, primary screen (AID 1092).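 Note: score merges per-feature 667 nm fluorescence with signal-to-noise.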 The note with it: small-molecule microarray, hLULL1 lysate binding, 635 nm fluorescence; higher = more signal.
Test [16] in a line: optical density change of DRC41 E. coli – strain DRC41, OD650, 24 h, E. coli filamentation project, primary screen (AID 1093).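 Note: MC1000 strain lacking acrAB efflux and sulA so SOS filamentation is blocked; test concentration not given here.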 The following applies: E. coli DRC41 growth, higher = more signal, called active from +8 up or from −8 down.
A short description of test [17]: probe aLefty2 binding to arrayed compounds – biochemical, biotinylated probe, 635/667 nm fluorescence, primary screen (AID 1094).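 Note: score merges spot fluorescence near 667 nm with spot signal-to-noise ratio.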 The note with it: small-molecule microarray, higher = more signal.
For test [18], the system named is Noggin (protein binding on small-molecule microarray). Nature of the test: small molecules binding Noggin protein – biochemical, 635/667 nm fluorescence, primary screen (AID 1095).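 Note: score merges 667 nm feature fluorescence with signal to noise over triplicate slides.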 The note with it: 635 nm fluorescence, higher = more signal.
Test [19] addresses Neurogenic locus notch homolog protein 3 (Homo sapiens) (UniProt Q9UM47). The test is described as follows: small molecules binding NOTCH3 protein – biochemical, 635/667 nm fluorescence, primary screen (AID 1096). The following applies: small-molecule microarray, 635 nm fluorescence, higher = more signal.
Test [20] in a line: probe aEGFR binding to arrayed compounds – biochemical, biotinylated probe, 635/667 nm fluorescence, primary screen (AID 1097).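 Note: probe is a biotinylated anti-EGFR antibody binding compounds printed on slides; score combines fluorescence near 667 nm and signal to noise of each spot.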 The following applies: small-molecule microarray, higher = more signal.

Chain of Neurogenic locus notch homolog protein 3 (Homo sapiens) (Q9UM47 whole entry, looked up): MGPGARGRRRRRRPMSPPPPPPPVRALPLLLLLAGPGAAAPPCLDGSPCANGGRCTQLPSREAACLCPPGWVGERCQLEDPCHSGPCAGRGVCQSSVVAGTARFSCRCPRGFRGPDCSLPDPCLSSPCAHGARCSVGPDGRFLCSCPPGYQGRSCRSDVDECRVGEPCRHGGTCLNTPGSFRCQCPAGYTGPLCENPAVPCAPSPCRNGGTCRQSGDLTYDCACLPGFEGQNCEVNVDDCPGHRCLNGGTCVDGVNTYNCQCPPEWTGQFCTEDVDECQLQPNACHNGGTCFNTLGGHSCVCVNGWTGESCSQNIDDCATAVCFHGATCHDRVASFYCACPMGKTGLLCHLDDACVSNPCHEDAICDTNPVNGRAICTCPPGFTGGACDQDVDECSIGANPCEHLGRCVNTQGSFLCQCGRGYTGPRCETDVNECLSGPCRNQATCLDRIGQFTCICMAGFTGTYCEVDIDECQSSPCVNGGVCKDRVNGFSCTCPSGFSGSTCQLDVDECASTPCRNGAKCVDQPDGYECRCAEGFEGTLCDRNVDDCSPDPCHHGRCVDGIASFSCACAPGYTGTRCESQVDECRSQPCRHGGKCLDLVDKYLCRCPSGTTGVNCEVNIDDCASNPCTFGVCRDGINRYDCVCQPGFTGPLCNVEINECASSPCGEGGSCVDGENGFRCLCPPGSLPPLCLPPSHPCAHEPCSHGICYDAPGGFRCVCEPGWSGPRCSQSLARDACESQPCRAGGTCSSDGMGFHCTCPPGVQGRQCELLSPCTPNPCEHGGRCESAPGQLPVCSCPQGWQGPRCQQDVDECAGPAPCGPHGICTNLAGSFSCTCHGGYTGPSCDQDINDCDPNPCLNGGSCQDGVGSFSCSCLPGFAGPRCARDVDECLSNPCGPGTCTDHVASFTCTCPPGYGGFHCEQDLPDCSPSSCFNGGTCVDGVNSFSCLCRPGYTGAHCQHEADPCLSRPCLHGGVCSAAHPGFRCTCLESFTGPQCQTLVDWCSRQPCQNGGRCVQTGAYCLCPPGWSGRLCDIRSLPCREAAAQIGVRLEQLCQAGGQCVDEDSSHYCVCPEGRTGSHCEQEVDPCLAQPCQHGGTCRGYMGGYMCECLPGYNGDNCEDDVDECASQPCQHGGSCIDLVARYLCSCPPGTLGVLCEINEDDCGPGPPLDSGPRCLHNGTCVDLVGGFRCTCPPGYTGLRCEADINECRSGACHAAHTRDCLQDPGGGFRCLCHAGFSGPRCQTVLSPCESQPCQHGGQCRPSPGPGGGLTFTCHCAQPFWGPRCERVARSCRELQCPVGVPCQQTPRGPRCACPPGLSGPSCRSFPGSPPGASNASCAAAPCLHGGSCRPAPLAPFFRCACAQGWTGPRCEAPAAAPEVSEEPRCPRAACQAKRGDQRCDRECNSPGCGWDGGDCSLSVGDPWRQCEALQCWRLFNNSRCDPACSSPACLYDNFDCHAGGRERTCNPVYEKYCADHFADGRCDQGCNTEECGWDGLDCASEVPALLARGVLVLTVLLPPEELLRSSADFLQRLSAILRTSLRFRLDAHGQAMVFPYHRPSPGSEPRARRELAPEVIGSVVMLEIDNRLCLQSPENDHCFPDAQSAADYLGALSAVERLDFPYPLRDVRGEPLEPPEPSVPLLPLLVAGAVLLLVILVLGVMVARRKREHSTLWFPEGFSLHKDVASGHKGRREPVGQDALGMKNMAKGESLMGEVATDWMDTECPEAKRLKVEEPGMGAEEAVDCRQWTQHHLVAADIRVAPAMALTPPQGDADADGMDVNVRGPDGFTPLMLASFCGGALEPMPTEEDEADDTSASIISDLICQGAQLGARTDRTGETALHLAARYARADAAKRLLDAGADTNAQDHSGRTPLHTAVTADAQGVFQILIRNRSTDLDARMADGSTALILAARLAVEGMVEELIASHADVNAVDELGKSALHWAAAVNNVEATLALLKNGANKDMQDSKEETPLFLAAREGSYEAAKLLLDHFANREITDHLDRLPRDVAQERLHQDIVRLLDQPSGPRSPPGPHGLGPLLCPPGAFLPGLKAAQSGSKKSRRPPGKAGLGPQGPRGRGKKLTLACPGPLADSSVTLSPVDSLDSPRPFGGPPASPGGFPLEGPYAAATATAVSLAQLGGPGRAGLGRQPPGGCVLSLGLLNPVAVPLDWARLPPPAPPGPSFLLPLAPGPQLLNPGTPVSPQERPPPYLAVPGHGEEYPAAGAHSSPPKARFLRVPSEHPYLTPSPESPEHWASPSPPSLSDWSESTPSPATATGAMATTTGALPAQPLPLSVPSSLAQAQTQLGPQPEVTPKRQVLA
Chain of Neurogenic locus notch homolog protein 2 (Homo sapiens) (Q04721 whole entry, looked up, canonical isoform): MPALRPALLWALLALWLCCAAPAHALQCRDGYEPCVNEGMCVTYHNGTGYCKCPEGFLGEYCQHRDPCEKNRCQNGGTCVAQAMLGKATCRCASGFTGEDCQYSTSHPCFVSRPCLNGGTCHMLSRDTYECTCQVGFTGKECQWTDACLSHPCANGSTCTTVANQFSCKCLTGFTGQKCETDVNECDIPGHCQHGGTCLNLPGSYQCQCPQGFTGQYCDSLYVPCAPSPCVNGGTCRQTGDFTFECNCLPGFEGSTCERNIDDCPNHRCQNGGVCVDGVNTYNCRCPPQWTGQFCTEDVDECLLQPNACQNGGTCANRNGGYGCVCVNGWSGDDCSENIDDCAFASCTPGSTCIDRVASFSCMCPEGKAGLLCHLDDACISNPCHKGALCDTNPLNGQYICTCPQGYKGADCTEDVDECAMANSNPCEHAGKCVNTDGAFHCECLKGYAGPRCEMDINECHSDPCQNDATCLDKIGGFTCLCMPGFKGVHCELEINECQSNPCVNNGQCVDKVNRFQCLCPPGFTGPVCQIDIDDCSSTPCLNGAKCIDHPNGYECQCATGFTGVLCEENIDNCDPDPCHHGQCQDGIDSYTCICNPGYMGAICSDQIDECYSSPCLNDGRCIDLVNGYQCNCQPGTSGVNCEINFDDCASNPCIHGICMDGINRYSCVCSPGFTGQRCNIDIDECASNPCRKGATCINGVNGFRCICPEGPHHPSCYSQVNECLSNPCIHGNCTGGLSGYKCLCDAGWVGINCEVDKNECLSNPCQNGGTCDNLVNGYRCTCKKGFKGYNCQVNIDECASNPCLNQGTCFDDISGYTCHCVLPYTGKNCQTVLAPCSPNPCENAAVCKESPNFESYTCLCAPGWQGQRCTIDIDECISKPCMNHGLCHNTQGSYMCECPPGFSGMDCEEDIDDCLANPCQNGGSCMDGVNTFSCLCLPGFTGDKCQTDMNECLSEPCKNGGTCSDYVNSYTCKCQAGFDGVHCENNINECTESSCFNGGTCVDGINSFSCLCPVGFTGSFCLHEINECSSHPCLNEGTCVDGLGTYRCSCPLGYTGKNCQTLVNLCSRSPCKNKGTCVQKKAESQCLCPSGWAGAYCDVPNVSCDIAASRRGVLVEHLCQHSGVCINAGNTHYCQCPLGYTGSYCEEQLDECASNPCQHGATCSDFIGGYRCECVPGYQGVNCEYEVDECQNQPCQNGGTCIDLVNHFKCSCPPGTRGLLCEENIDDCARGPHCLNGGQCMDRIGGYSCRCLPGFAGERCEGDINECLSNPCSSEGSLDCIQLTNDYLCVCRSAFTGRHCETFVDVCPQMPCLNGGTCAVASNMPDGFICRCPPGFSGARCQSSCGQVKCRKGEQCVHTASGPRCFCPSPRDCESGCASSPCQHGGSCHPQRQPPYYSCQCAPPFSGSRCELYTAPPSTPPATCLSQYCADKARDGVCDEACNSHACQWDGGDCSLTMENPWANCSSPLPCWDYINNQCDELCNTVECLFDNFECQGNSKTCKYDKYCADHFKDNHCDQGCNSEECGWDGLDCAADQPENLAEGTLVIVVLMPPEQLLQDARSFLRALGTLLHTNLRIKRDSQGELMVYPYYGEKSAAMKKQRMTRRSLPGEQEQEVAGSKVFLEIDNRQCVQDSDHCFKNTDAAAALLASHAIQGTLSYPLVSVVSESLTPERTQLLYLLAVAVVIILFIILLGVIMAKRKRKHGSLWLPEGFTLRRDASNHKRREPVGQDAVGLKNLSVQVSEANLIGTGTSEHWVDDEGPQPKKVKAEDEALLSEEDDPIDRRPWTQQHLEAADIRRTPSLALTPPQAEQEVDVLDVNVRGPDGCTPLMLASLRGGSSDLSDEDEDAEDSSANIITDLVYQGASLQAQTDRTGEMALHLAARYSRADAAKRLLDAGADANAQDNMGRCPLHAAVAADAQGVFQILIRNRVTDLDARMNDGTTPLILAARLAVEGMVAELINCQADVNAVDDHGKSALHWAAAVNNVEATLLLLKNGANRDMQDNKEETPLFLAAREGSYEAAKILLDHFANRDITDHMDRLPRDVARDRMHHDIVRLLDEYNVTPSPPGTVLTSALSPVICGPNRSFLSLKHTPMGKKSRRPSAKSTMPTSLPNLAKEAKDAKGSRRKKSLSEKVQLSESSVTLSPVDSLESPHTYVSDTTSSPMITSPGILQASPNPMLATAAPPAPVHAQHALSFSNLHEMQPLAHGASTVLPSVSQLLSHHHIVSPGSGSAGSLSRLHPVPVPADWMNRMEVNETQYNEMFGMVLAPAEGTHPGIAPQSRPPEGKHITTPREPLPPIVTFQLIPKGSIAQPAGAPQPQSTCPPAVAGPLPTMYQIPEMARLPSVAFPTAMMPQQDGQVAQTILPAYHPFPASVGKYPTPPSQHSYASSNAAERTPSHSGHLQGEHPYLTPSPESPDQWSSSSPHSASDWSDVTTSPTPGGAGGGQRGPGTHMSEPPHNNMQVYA

Take `O=C1[C@H]2C=C(Br)[C@H](C[C@@H]2OCCCCCCO)[C@@]12CO2`: the composite z-score was 0.125 in test [1]; 0.629 in [2]; -0.0443 in [3]; -0.0632 in test [4]; -0.565 in [5]; -0.429 in test [6]. The composite z-score in test [7] was -0.394; in test [9], 0.0363; in test [10], 0.122; in test [11], -0.729; in test [15], -0.283; in test [17], 0.0183. Besides, the composite z-score in test [18] was 0.387; in test [19], -0.615; in [20], -0.131. Further, the z-score is -0.0205 (inactive) in test [8]; 0.335 (inactive) in test [12]; -1.29 (inactive) in test [13]; 1.32 (inactive) in test [14]; -1.74 (inactive) in [16].
Regarding `COc1ccc([Si](C)(C)[C@H]2[C@H](CCn3cc([C@H](O)c4ccccc4)nn3)O[C@@]3(C(=O)N(C)c4ccccc43)[C@@H]2C)cc1`, the composite z-score in test [1] is 0.0044; in [2], 0.165; in test [3], -0.0418; in test [4], -0.209; in test [5], -0.623; in [6] it was 0.104. Moreover, the composite z-score in [7] was 0.553; in test [9], -0.619; in test [10], -0.199; in [11], -0.133; in test [15] it was 0.446; in [17], -0.0317. In addition, the results for the composite z-score in [18], in [19] and in test [20] were 0.176, 0.133 and -0.171, respectively. Besides, the z-score is -1.36 (inactive) in test [8]; -2.61 (inactive) in [12]; 0.644 (inactive) in test [13]; -0.254 (inactive) in [14]; 0.271 (inactive) in test [16].
Regarding `CN(C)CCCCNC(=O)[C@@H]1C[C@@H]2C(=O)N[C@@H](CCCCN)C(=O)N2[C@@H]1c1ccc(O)cc1`, the composite z-score in [1] is 0.597; in test [2] it was 0.034; in test [3] it was -0.145; in [4], -0.146; in [5], 0.471; in [6], 0.707. In addition, the composite z-score in [7] turned out to be 1.13; in test [9], 0.214; in test [10] it was 0.151; in test [11], 1.3; in test [15], 1.12; in test [17], 0.0864. Also, the composite z-score in test [18] turned out to be 0.855; in test [19], 0.159; in test [20], 0.0552. The z-score in [8] was -0.778 (inactive); in [12], 0.184 (inactive); in [13], 1.17 (inactive); in test [14], 3.58 (inactive); in test [16], 0.813 (inactive).
For the compound `O=C1OCCC/C=C\[C@H]2OC34C=CCN(c5ccc6ccccc6c5)C(=O)[C@H]3N(CCCCCO)C(=O)[C@@H]4C12` (stereo not given in full), the composite z-score in [1] was 0.149; in test [2] it was -0.763; in test [3], -0.195; in test [4], -0.759; in test [5], -0.367; in test [6] it was -0.634. The composite z-score was -0.773 in test [7]; -0.602 in test [9]; -0.169 in test [10]; -1.23 in test [11]; -1.77 in [15]; -0.156 in test [17]. In addition, the composite z-score was -0.766 in test [18], -0.359 in test [19] and -0.13 in test [20]. Besides, the z-score in test [8] was 0.815 (inactive); in test [12] it was -1.56 (inactive); in test [13] it was -1.52 (inactive); in [14], -0.419 (inactive); in [16], -0.72 (inactive).
With `COC(=O)c1c(CC[C@@H](CO)NC(=O)N[C@@H](Cc2ccccc2)Cn2cc(-c3ccccn3)nn2)oc(C(=O)N2CCOCC2)c1C(=O)OC`, the composite z-score in test [1] was -0.39; in [2], -0.451; in test [3] it was -0.0348; in test [4], 0.218; in test [5] it was 0.303; in test [6], -0.0149. The composite z-score in test [7] is 0.734; in [9], 0.128; in test [10], -0.356; in test [11] it was 0.278; in test [15] it was 0.843; in test [17], -0.124. Besides, the results for the composite z-score in test [18], in test [19] and in test [20] were 0.227, 0.495 and -0.183, respectively. In addition, the z-score is 0.183 (inactive) in test [8]; 0.503 (inactive) in test [12]; 0.82 (inactive) in test [13]; -0.593 (inactive) in test [14]; -0.613 (inactive) in [16].
As to `Cc1ccc(/C=C/C=O)cc1`, the composite z-score was 0.16 in test [1]; -0.513 in test [2]; -0.0704 in [3]; 0.2 in test [4]; -0.516 in [5]; -0.0188 in test [6]. Also, the composite z-score in [7] was -0.452; in test [9], -0.0522; in [10], 0.0156; in test [11], -0.379; in test [15], -0.1; in [17], -0.123. Further, the composite z-score was -0.244 in [18], -0.998 in test [19] and -0.135 in test [20]. The z-score in test [8] is 0.944 (inactive); in test [12] it was 0.427 (inactive); in [13], -4.06 (inactive); in test [14], -0.141 (inactive); in [16] it was 0.492 (inactive).
Take `C=C(CCCC)/C(=C/C[C@H](OC(C)=O)c1ccccc1OCCO)c1cnc2ccccc2c1`: the composite z-score in [1] was -0.279; in test [2], 0.0976; in [3], -0.115; in test [4] it was 0.506; in [5] it was 0.3; in [6] it was 0.324. In addition, the composite z-score in test [7] is 1.04; in test [9], 0.162; in [10] it was 0.0505; in [11], 1.32; in test [15], 1.15; in test [17], -0.235. In addition, the composite z-score in [18] is 0.788; in test [19] it was 1.1; in [20], -0.142. The z-score in test [8] was -1.48 (inactive); in [12], 0.617 (inactive); in test [13] it was -0.654 (inactive); in test [14] it was 0.826 (inactive); in [16], 0.02 (inactive).
Regarding `COCCCNC(=O)[C@@]1(Cc2ccccc2CN=[N+]=[N-])N=C(c2ccc(OCCCO)cc2)O[C@H]1c1ccccc1CN=[N+]=[N-]`, the composite z-score was -0.152 in test [1]; 0.321 in test [2]; 0.154 in test [3]; 0.916 in test [4]; 1.27 in test [5]; 1.96 in test [6]. Further, the composite z-score in [7] is 1.11; in test [9], 1.43; in test [10], -0.286; in test [11], 1.24; in test [15] it was 3.34; in test [17], 0.239. In addition, the results for the composite z-score in test [18], in [19] and in test [20] were 0.406, 0.885 and -0.067, respectively. For the same compound, the z-score in test [8] was 0.399 (inactive); in test [12], -2.06 (inactive); in test [13], -1.07 (inactive); in test [14], 26.7 (active); in [16], 1.71 (inactive).
In the case of `CN1C(=O)C2C=CC(C(O)c3ccccc3)N(N3CCCCC3)C2C1=O` (stereo not given), the composite z-score is -0.239 in [1]; 0.876 in [2]; 0.054 in test [3]; 1.02 in [4]; 1.42 in test [5]; 1.62 in [6]. The composite z-score in test [7] is 1.02; in [9], 0.406; in test [10], -0.0346; in test [11], 0.664; in [15], 3.52; in [17], 0.0215. The values for the composite z-score in test [18], in test [19] and in test [20] were 0.145, 0.646 and 0.0713, respectively. Further, the z-score is -1.13 (inactive) in [8]; 0.201 (inactive) in test [12]; 0.24 (inactive) in test [13]; 0.404 (inactive) in test [14]; -2.05 (inactive) in test [16].
